Most compounds without a hit are left out; they make up all but 0.92% or so of the library.
WRN helicase inh-1 – inhibitors of human WRN helicase | Q14191 | WRN helicase unwinding, fluorescent forked duplex, kinetic | Potency, µM (series often up to 114 µM), for inactives: at the highest dose activity change, negative = inhibition, most hits filed as inhibitors | actives 0.46% (n = 360,000); also: % is scaled to controls: 0 for no effect and ±100 for the full control effect; nearly all actives have a fitted effect of over 55% in size
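WRN at 20 nM final preincubated with compound 15 min at room temperature; reaction started with 100 nM fluorophore/quencher forked duplex oligonucleotide and 2 mM ATP final. Unwinding followed kinetically by red fluorescence (ex 525, em 598 nm).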
BLM helicase inh-1 – blocks DNA unwinding by human BLM helicase; P54132; recombinant BLM DNA unwinding, fluorescence dequenching; Potency, µM (top dose mostly 56.1 µM), inactives show at the highest dose activity change, negative = inhibition, hits mostly inhibitors; actives 0.2% (n = 350,000); AID 2528;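 also: plate controls were vehicle for no effect and no enzyme for full effect; nearly all actives have a fitted effect of over 35% in size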
Target sequence (P54132 whole entry, looked up): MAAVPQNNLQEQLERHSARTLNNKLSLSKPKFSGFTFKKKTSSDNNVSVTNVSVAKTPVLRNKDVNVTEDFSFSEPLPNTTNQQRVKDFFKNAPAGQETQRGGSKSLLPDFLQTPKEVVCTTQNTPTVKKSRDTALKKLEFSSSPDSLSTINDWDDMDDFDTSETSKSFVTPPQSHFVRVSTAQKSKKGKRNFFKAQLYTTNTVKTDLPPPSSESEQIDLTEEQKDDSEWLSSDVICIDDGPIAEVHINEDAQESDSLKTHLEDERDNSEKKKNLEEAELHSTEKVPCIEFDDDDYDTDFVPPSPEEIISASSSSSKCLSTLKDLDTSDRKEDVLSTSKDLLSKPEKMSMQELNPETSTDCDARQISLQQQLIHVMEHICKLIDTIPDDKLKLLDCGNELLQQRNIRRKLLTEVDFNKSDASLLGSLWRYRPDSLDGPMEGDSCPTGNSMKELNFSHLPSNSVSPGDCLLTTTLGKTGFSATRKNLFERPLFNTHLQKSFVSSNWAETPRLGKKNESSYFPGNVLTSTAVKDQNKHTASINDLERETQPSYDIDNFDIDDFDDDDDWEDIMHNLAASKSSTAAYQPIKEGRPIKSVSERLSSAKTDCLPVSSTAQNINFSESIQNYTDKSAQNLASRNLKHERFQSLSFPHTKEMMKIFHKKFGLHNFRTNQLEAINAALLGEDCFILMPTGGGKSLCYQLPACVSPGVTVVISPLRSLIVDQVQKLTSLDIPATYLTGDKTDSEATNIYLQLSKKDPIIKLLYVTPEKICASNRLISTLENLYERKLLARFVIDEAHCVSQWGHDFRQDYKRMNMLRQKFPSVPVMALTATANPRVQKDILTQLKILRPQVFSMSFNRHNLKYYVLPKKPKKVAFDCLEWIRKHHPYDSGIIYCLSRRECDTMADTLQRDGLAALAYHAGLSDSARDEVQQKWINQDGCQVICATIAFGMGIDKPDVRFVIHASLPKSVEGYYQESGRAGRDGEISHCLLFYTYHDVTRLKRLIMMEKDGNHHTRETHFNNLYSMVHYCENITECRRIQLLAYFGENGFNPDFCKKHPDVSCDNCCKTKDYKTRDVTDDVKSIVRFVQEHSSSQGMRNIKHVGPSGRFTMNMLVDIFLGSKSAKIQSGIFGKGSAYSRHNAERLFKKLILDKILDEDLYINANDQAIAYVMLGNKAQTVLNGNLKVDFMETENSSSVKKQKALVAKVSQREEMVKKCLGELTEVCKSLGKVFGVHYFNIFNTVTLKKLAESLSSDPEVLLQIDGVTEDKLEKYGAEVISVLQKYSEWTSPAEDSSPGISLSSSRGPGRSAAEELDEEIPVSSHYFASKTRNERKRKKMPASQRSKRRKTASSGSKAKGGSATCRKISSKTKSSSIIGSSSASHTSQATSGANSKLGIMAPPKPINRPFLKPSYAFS
RECQ1 inh – blocks DNA unwinding by human RECQ1; RECQ1 DNA unwinding, red fluorescence kinetic read; Potency, µM (top dose mostly 57.3 µM), without a hit: at the top dose activity, negative = inhibition, most hits filed as inhibitors; actives 0.54% (n = 240,000); AID 2549;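 also: plate controls were vehicle for no effect and no enzyme for full effect; nearly all actives have a fitted effect of over 30% in size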
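RECQ1T1 50 nM; forked duplex (20 bp + 30-nt ss tails) 200 nM, ATP 2 mM final; pH 8.0, 2 mM MgCl2, 2.5 ug/ml poly(dI-dC); 15 min compound preincubation; discontinuous kinetic read over 2 h at RT.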
APEX1 inh – inhibitors of human APE1 endonuclease; recombinant APE1, TAMRA/BHQ-2 abasic DNA cleavage fluorescence; actives 0.35% (n = 350,000); P27695; Potency, µM (series often up to 65.8 µM), for the others: top-dose activity change, negative = inhibition, hits mostly inhibitors;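 also: plate controls were vehicle for no effect and reference inhibitor for full effect; nearly all actives have a fitted effect of over 55% in size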
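Kinetic fluorescence read (525 ex/598 em nm, three reads 60 s apart) of AP-site incision; signal = third minus first read. Enzyme 0.75 nM, dual-labelled THF duplex 50 nM, compound preincubation 15 min RT.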
L3MBTL1 inh – inhibitors of human L3MBTL1. AlphaScreen L3MBTL1–H3K9me1 peptide binding. Potency, µM (highest dose often 57.1 µM), inactives show top-dose activity, negative = inhibition, most hits filed as inhibitors. actives 0.66% (n = 230,000). Q9Y468. AID 485360; also: % is scaled to controls: 0 for no effect and ±100 for the full control effect; nearly all actives have a fitted effect of over 60% in size
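AlphaScreen assay: L3MBTL1 (50 nM final) was preincubated 30 min at room temperature with biotinylated H3(1-15)K9me1 peptide (75 nM final), then 30 min with library compounds; streptavidin donor and nickel chelate acceptor beads (10 ug/mL final) added, 30 min dark.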
WRN helicase inh-2 – WRN helicase inhibition, cherry-pick retest; Potency, µM (highest dose often 57.1 µM), for inactives: at the top dose activity, negative = inhibition, actives largely listed as inhibitors; shares compounds with WRN helicase inh-1; WRN helicase DNA unwinding, fluorescence kinetic; AID 720497; actives 63% (n = 610); also: nearly all actives have a fitted effect of over 65% in size
TO displacement – DNA binding via thiazole orange displacement. shares compounds with WRN helicase inh-1. actives 10% (n = 610). thiazole orange DNA binding displacement, fluorescence. Potency, µM (top dose mostly 57.1 µM), inactives show top-dose activity change, negative = inhibition, actives largely listed as inhibitors;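 also: drop in dye fluorescence marks compound binding to DNA; % is scaled to controls: 0 for no effect and ±100 for the full control effect; nearly all actives have a fitted effect of over 60% in size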
BLM helicase inh-2 – blocks human BLM helicase in WRN counterscreen; shares compounds with WRN helicase inh-1; Recombinant BLM helicase DNA unwinding, red fluorescence; Potency, µM (titrated, usually from 57.1 µM), inactives show at the top dose activity change, negative = inhibition, actives largely listed as inhibitors; actives 60% (n = 610); AID 720503; also: nearly all actives have a fitted effect of over 60% in size
* hit, by the source's call; [ ] = remark or other dose. Calls follow the shape of the dose curve; as a rule, active = well fitted curve in the direction sought with a large enough effect; inconclusive = small, poorly fitted or top-dose-only effect, or another doubt; inactive = no such curve, though single readings can be large; an effect the other way counts as inactive or inconclusive. Potency is read from the fitted curve at half-maximal effect.

Results for Cc1ccc(C)c(N=Nc2ccc(O)c3ncccc23)c1 ?
WRN helicase inh-1: 1%; BLM helicase inh-1: -16%; RECQ1 inh: -18%; APEX1 inh: 1%

What do the screens show for `N#CNC(=O)c1ccc(-n2cccc2/C=C2\NC(=O)N(CC(=O)Nc3ccc(Cl)cc3)C2=O)cc1`?
WRN helicase inh-2: 4.3µM*; TO displacement: inconclusive; BLM helicase inh-2: 0.96µM*

What do the screens show for `C=C1CCC2C(C)(C)[C@@H](O)CC[C@@]2(C)[C@@H]1COc1ccc2ccc(=O)oc2c1` (stereo partly specified)?
WRN helicase inh-1: -5%; BLM helicase inh-1: -23%; APEX1 inh: 43%

What do the screens show for `COc1ccccc1-c1noc(CCC(=O)Nc2ccc(C)cc2C)n1`?
BLM helicase inh-1: -1%

How did CN1CCN(C(=O)C2CCCN(S(=O)(=O)c3ccc(Cl)cc3)C2)CC1 (stereo unspecified) do in these assays?
WRN helicase inh-1: inconclusive; BLM helicase inh-1: -1%; APEX1 inh: 47%; WRN helicase inh-2: -4%; TO displacement: -6%; BLM helicase inh-2: inconclusive

How did CC(NC(=O)COC(=O)c1cc(NS(=O)(=O)c2ccc(Cl)c([N+](=O)[O-])c2)ccc1O)C1CC2CCC1C2 (stereo unspecified) do in these assays?
WRN helicase inh-1: -6%; BLM helicase inh-1: -15%; RECQ1 inh: -9%; APEX1 inh: -12%; L3MBTL1 inh: -9%

What do the screens show for `O=C(CCN1C(=O)/C(=C/C=C/c2ccccc2)SC1=S)Nc1cccnc1`?
WRN helicase inh-1: inconclusive; BLM helicase inh-1: inconclusive; RECQ1 inh: -15%; APEX1 inh: -1%; L3MBTL1 inh: 6%; WRN helicase inh-2: inconclusive; TO displacement: 10%; BLM helicase inh-2: inconclusive

Results for C=CC[N@@+]12CC[C@@]34c5ccccc5N5/C=C6/[C@H]7C[C@H]8[C@@]9(CC[N@@+]8(CC=C)C/C7=C/CO)c7ccccc7N(/C=C(/[C@@H](C[C@@H]31)/C(=C\CO)C2)[C@H]54)[C@@H]69 ?
APEX1 inh: -1%[21 µM]

How did COc1ccc(OC)c(C2=Nn3c(nnc3-c3ccccc3O)SC2)c1 do in these assays?
BLM helicase inh-1: -1%; RECQ1 inh: inactive; APEX1 inh: 5%

How did COc1ccc(NS(=O)(=O)c2ccc(I)cc2)cc1N1CCN(C)CC1 do in these assays?
BLM helicase inh-1: -4%; RECQ1 inh: -6%; APEX1 inh: 2%

What do the screens show for `O=C(O)c1ccc(N/N=C/C=C/c2ccc([N+](=O)[O-])o2)cc1`?
WRN helicase inh-1: inconclusive; BLM helicase inh-1: -23%; APEX1 inh: 11µM*; WRN helicase inh-2: 19µM*; TO displacement: inconclusive; BLM helicase inh-2: 17µM*

What do the screens show for `CC(=O)Nc1ccc(SCC(c2ccccc2)N2CCN(CC(C)C)CCC2=O)cc1` (stereo unspecified)?
BLM helicase inh-1: -1%; RECQ1 inh: -2%; APEX1 inh: 1%

What do the screens show for `Cc1ccc(-c2ccc(/C=C3\C(=O)ON=C3c3ccccc3)o2)c([N+](=O)[O-])c1`?
WRN helicase inh-1: 40µM*; BLM helicase inh-1: -11%; RECQ1 inh: 0%; APEX1 inh: 1%; L3MBTL1 inh: -2%; WRN helicase inh-2: 22µM*; TO displacement: inconclusive; BLM helicase inh-2: 22µM*

Results for N=C(N)c1ccc(N=Nc2c(O)ccc3c2[nH]c2ccccc23)cc1 ?
WRN helicase inh-1: 11µM*; WRN helicase inh-2: 8.6µM*; TO displacement: 24µM*; BLM helicase inh-2: 19µM*

Bioassay records from PubChem.
